Test results from PubChem BioAssay (NCI).
About 83,000 compounds went through this panel and 20% of them were active in at least one assay; those are over-represented in the sample as a whole.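 The endpoint reported here, percent growth, reads 100 for growth as untreated, 0 for no net growth and -100 for all cells dead.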 Active and inactive are the calls of the source. The calls were made as follows: active = growth percent below 10; inactive = the rest.

Legend:
Assay in all cases: NCI-60 one-dose screen, 48 h (100 = growth as untreated, 0 = no growth, -100 = all killed)
Conditions in all cases: 10 µM unless noted
HCT-15 colon = tested on: HCT-15 colon
HT29 colon = tested on: HT29 colon
SNB-19 CNS = tested on: SNB-19 CNS
U251 CNS = tested on: U251 CNS
PC-3 prostate = tested on: PC-3 prostate
SK-MEL-5 melanoma = tested on: SK-MEL-5 melanoma
UACC-62 melanoma = tested on: UACC-62 melanoma
LOX IMVI melanoma = tested on: LOX IMVI melanoma
EKVX NSCLC = tested on: EKVX NSCLC
SN12C renal = tested on: SN12C renal
UO-31 renal = tested on: UO-31 renal
TK-10 renal = tested on: TK-10 renal
ACHN renal = tested on: ACHN renal
A498 renal = tested on: A498 renal
CCRF-CEM leukemia = tested on: CCRF-CEM leukemia
MOLT-4 leukemia = tested on: MOLT-4 leukemia
SK-MEL-2 melanoma = tested on: SK-MEL-2 melanoma
CAKI-1 renal = tested on: CAKI-1 renal
SK-MEL-28 melanoma = tested on: SK-MEL-28 melanoma

Measured: growth

CCCCN(CCCC)C(=N)c1ccnc2ccccc12
inactive: HCT-15 colon 101% | HT29 colon 89.1% | SNB-19 CNS 115% | U251 CNS 107% | PC-3 prostate 105% | SK-MEL-5 melanoma 119% | UACC-62 melanoma 111% | LOX IMVI melanoma 101% | EKVX NSCLC 104% | SN12C renal 113% | UO-31 renal 89.7% | TK-10 renal 105% | ACHN renal 109% | A498 renal 90.6% | MOLT-4 leukemia 42.6%
active: CCRF-CEM leukemia 8.24%

O=S(=O)(NCCNc1nccc(-c2c(-c3ccc(F)cc3)nc3sccn23)n1)c1ccc(F)cc1
inactive: HCT-15 colon 59% | HT29 colon 52.1% | SNB-19 CNS 88.5% | U251 CNS 79.8% | PC-3 prostate 75.3% | SK-MEL-5 melanoma 70.8% | UACC-62 melanoma 71.6% | LOX IMVI melanoma 58.3% | SK-MEL-2 melanoma 76.3% | SN12C renal 73% | UO-31 renal 42.7% | TK-10 renal 114% | ACHN renal 52.5% | CAKI-1 renal 62.7% | A498 renal 96.8% | CCRF-CEM leukemia 64.3% | MOLT-4 leukemia 73.9%

O=[N+]([O-])c1cc(Cl)c2[nH]c3c(Cl)cc([N+](=O)[O-])cc3c2c1
active: HT29 colon -38.3% | U251 CNS -22.7% | PC-3 prostate 4.26% | SK-MEL-5 melanoma -60.7% | UACC-62 melanoma 9.86% | LOX IMVI melanoma 6.56% | EKVX NSCLC -10.2% | SN12C renal 2.7% | UO-31 renal -13.9% | TK-10 renal -23.1% | ACHN renal -10.3% | CAKI-1 renal -34.1% | A498 renal -26.6% | CCRF-CEM leukemia -39.9% | MOLT-4 leukemia -41.8%
inactive: HCT-15 colon 11.3% | SNB-19 CNS 15.9%

COc1cccc(CC(C)=C(c2ccc(OCCN(C)C)cc2)c2ccc(OCCN(C)C)cc2)c1
inactive: SNB-19 CNS 15.2% | PC-3 prostate 15.6% | SK-MEL-2 melanoma 14% | EKVX NSCLC 62% | A498 renal 76.8%
active: HCT-15 colon -37.8% | HT29 colon -72.7% | U251 CNS -77.8% | SK-MEL-5 melanoma -95.1% | UACC-62 melanoma -90.7% | LOX IMVI melanoma -84.3% | SN12C renal -12.2% | UO-31 renal -91.3% | TK-10 renal -15.2% | ACHN renal -82.4% | CCRF-CEM leukemia -19.5% | MOLT-4 leukemia -25.5%

Cc1cc(C2(c3cc(C)c(O)cc3C)OS(=O)(=O)c3ccccc32)c(C)cc1O
inactive: HCT-15 colon 105% | HT29 colon 92.9% | SNB-19 CNS 94.2% | U251 CNS 78% | PC-3 prostate 87.2% | SK-MEL-5 melanoma 104% | UACC-62 melanoma 90.9% | LOX IMVI melanoma 105% | SK-MEL-2 melanoma 111% | EKVX NSCLC 105% | SN12C renal 96.7% | UO-31 renal 69.4% | TK-10 renal 88.5% | ACHN renal 105% | CAKI-1 renal 95.7% | A498 renal 93.9% | MOLT-4 leukemia 96.3%

ClC(Cl)c1nc(-c2ccccc2)nc2cc(-c3ccccc3)nn12
active: HCT-15 colon 7.78% | HT29 colon 2.11%
inactive: SNB-19 CNS 55.7% | U251 CNS 14.6% | PC-3 prostate 35.4% | SK-MEL-5 melanoma 90.4% | UACC-62 melanoma 62.8% | SK-MEL-28 melanoma 107% | SK-MEL-2 melanoma 103% | EKVX NSCLC 58.6% | SN12C renal 72.1% | UO-31 renal 58.7% | TK-10 renal 21.6% | ACHN renal 46.2% | CAKI-1 renal 50.6% | A498 renal 80.7% | MOLT-4 leukemia 101%

ClC(Cl)c1nc(-c2cccnc2)n2nc(-c3ccccc3)cc2n1
active: HCT-15 colon -21.3% | HT29 colon -12.7% | U251 CNS -32.7% | ACHN renal -5.02% | CAKI-1 renal -2.31%
inactive: SNB-19 CNS 25.7% | PC-3 prostate 24.4% | SK-MEL-5 melanoma 36% | UACC-62 melanoma 47.5% | SK-MEL-28 melanoma 73.4% | SK-MEL-2 melanoma 87.6% | EKVX NSCLC 15.1% | SN12C renal 41.7% | UO-31 renal 59.9% | TK-10 renal 27.3% | A498 renal 58.5% | MOLT-4 leukemia 15%

CCN1CCN(c2nc(NNC(=O)c3ccccc3)nc(N3CCN(C(c4ccccc4)c4ccccc4)CC3)n2)CC1
inactive: HCT-15 colon 25.7% | SNB-19 CNS 72.5% | U251 CNS 49.4% | PC-3 prostate 48.5% | UACC-62 melanoma 80% | SK-MEL-2 melanoma 78.4% | EKVX NSCLC 66.6% | SN12C renal 70.8% | UO-31 renal 30.8% | TK-10 renal 95.1% | ACHN renal 81.1% | CAKI-1 renal 42.7% | CCRF-CEM leukemia 39.4%
active: HT29 colon 1.28% | SK-MEL-5 melanoma -92.4% | LOX IMVI melanoma -44.6% | MOLT-4 leukemia 8.93%

O=C(C1=Cc2cc3ccccc3n2Cc2cnnn21)c1ccccc1
inactive: HCT-15 colon 38.6% | SNB-19 CNS 32.2% | U251 CNS 32.6% | PC-3 prostate 47.7% | SK-MEL-5 melanoma 45.8% | UACC-62 melanoma 44.4% | LOX IMVI melanoma 49.8% | SK-MEL-2 melanoma 44.1% | EKVX NSCLC 82.9% | SN12C renal 50.3% | UO-31 renal 64.8% | TK-10 renal 72.7% | ACHN renal 74.6% | CAKI-1 renal 58% | A498 renal 71.7% | CCRF-CEM leukemia 53% | MOLT-4 leukemia 42.1%
active: HT29 colon 7.8%

N=C(N)c1ccc(-c2cc(Cl)cc(Cl)c2)cn1
active: CCRF-CEM leukemia 8.61%
inactive: HCT-15 colon 86.4% | HT29 colon 55.5% | SNB-19 CNS 92.7% | U251 CNS 97.3% | PC-3 prostate 80% | SK-MEL-5 melanoma 89.3% | UACC-62 melanoma 97.2% | SK-MEL-28 melanoma 97.3% | SK-MEL-2 melanoma 101% | EKVX NSCLC 80.4% | SN12C renal 91.6% | UO-31 renal 70.2% | TK-10 renal 115% | ACHN renal 91.3% | CAKI-1 renal 68.4% | A498 renal 73.1% | MOLT-4 leukemia 89.1%

COc1cc(Nc2nc(N[C@H]3CCCC[C@@H]3N)nc3cc[nH]c(=O)c23)cc(OC)c1
active: HT29 colon 7.69% | LOX IMVI melanoma -66.8% | CCRF-CEM leukemia -2.71% | MOLT-4 leukemia 3.76%
inactive: HCT-15 colon 60.9% | SNB-19 CNS 37.4% | U251 CNS 44.3% | PC-3 prostate 44.6% | SK-MEL-5 melanoma 57.7% | UACC-62 melanoma 41.2% | SK-MEL-2 melanoma 41.7% | SN12C renal 33.2% | UO-31 renal 47.7% | TK-10 renal 66.5% | ACHN renal 44.7% | CAKI-1 renal 51.4% | A498 renal 12.4%

CC1CN(c2oc(-c3ccccc3)nc2C#N)CC(C)O1 (stereo unspecified)
inactive: HCT-15 colon 103% | HT29 colon 106% | SNB-19 CNS 100% | U251 CNS 103% | PC-3 prostate 102% | SK-MEL-5 melanoma 93.1% | UACC-62 melanoma 97% | SK-MEL-28 melanoma 104% | SK-MEL-2 melanoma 102% | EKVX NSCLC 92.6% | SN12C renal 97.9% | UO-31 renal 95.2% | TK-10 renal 116% | ACHN renal 103% | CAKI-1 renal 87% | A498 renal 93.8% | CCRF-CEM leukemia 104% | MOLT-4 leukemia 103%

Nc1cc2c([nH]c[n+]2CC#CCCl)c(SCC#CCCl)n1
active: HCT-15 colon -43.3% | HT29 colon -50.3% | SNB-19 CNS -66.8% | U251 CNS -64.8% | PC-3 prostate -20.3% | SK-MEL-5 melanoma -93.3% | UACC-62 melanoma -91.5% | LOX IMVI melanoma -91% | SK-MEL-2 melanoma -30% | SN12C renal -10.9% | UO-31 renal -76.8% | TK-10 renal -4.18% | ACHN renal -34.7% | CAKI-1 renal 6.37% | A498 renal -52.1% | CCRF-CEM leukemia 8.89% | MOLT-4 leukemia -1.5%

N=C(N)c1ccc(-c2ccc(-c3ccc(-c4cccs4)s3)s2)cc1
active: CCRF-CEM leukemia -47.8%
inactive: HCT-15 colon 101% | HT29 colon 95% | SNB-19 CNS 97.5% | U251 CNS 91.2% | PC-3 prostate 89% | SK-MEL-5 melanoma 91.4% | UACC-62 melanoma 93.3% | SK-MEL-28 melanoma 102% | SK-MEL-2 melanoma 108% | EKVX NSCLC 90.1% | SN12C renal 93.7% | UO-31 renal 93% | TK-10 renal 95.3% | ACHN renal 102% | CAKI-1 renal 106% | A498 renal 20.6% | MOLT-4 leukemia 98%

CC(=O)Oc1cccc(S(=O)(=O)n2cc(C(=O)C(=O)Nc3ccncc3)c3ccccc32)c1
inactive: HCT-15 colon 80.1% | HT29 colon 86.1% | SNB-19 CNS 92.9% | U251 CNS 93.1% | PC-3 prostate 81.4% | SK-MEL-5 melanoma 73.5% | UACC-62 melanoma 70.8% | LOX IMVI melanoma 86.6% | EKVX NSCLC 51.4% | SN12C renal 85.1% | UO-31 renal 75.3% | TK-10 renal 102% | ACHN renal 88% | CAKI-1 renal 67.5% | A498 renal 63.3% | MOLT-4 leukemia 90.9%

COc1ccc(/C(C#N)=C/c2cc(OC)c(OC)c(OC)c2)cc1
inactive: HCT-15 colon 31.1% | SNB-19 CNS 66.3% | U251 CNS 34.4% | PC-3 prostate 43.1% | SK-MEL-5 melanoma 14.8% | UACC-62 melanoma 39% | LOX IMVI melanoma 50.3% | SN12C renal 58.4% | UO-31 renal 55% | TK-10 renal 68.3% | ACHN renal 49.4% | CAKI-1 renal 50% | A498 renal 33.6% | MOLT-4 leukemia 32.3%
active: HT29 colon 9.49%

N=C(N)c1ccc(-c2ccc(-c3cncc4ccccc34)s2)cc1F
inactive: SK-MEL-28 melanoma 85.7% | A498 renal 73.8%
active: HCT-15 colon -80.6% | HT29 colon -91.7% | SNB-19 CNS -76.1% | U251 CNS -92.3% | PC-3 prostate -93.6% | SK-MEL-5 melanoma -99.1% | UACC-62 melanoma -91.3% | SK-MEL-2 melanoma -40.4% | EKVX NSCLC -77% | SN12C renal -93.1% | UO-31 renal -87.3% | TK-10 renal -91.2% | ACHN renal -97.5% | CAKI-1 renal -87.5% | MOLT-4 leukemia -24.6%

Cc1ccc2nc(-c3cc4c([nH]c5ccccc54)c(-c4ccc(F)c(F)c4)n3)[nH]c2c1
inactive: HCT-15 colon 32.7% | HT29 colon 18.7% | SNB-19 CNS 112% | U251 CNS 64% | PC-3 prostate 72.6% | SK-MEL-5 melanoma 61.1% | UACC-62 melanoma 90.4% | LOX IMVI melanoma 11.7% | SK-MEL-2 melanoma 94% | SN12C renal 81.8% | UO-31 renal 65.4% | TK-10 renal 117% | ACHN renal 85.9% | CAKI-1 renal 93.6% | A498 renal 106% | CCRF-CEM leukemia 16.8% | MOLT-4 leukemia 35.4%
